Source: PubChem (National Center for Advancing Translational Sciences (NCATS))
CtBP-E1A blk: CtBP/E1A binding inhibition. 0.49% of 340,000 active. activity change, % (no concentration beside the values). AlphaScreen GST-E1A/His-CtBP binding, 1536-well; stronger effect = lower value; in the data active = activity change below about -65%; inconclusive = mostly about -30% to -63%; also: % is scaled to controls: 0 for no effect and ±100 for the full control effect
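GST-E1A and His-tagged CtBP (125 nM each as 5X stock) were preincubated with pin-transferred compound for 2 h at 37 °C in the dark, then glutathione donor and nickel acceptor beads were added for 1 h before AlphaScreen reading.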
Six1-Eya2 blk: Six1/Eya2 interaction inhibition; 0.56% of 360,000 active; activity change, % (test concentration not listed); AlphaScreen GST-Six1/His-Eya2 binding, biochemical; stronger effect = lower value; in the data active = activity change below about -65%; inconclusive = mostly about -30% to -63%; also: % is scaled to controls: 0 for no effect and ±100 for the full control effect
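AlphaScreen luminescence read after one hour at 37 °C in darkness. Pin-transferred compounds met GST-Six1 and His-Eya2 protein (5X stock 250 nM/500 nM) plus glutathione donor and Ni-chelate acceptor beads (5X, 50 ug/mL).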
Eya2 inh: Eya2 (human) phosphatase inhibition | 0.006% of 330,000 active | recombinant Eya2, OMFP fluorescence dephosphorylation (OMFP is methylfluorescein phosphate) | Potency, µM (titrated, usually from 76.9 µM), for inactives: at the top dose activity, negative = inhibition, most hits filed as inhibitors | O00167 | AID 488837; also: potency is read from the fitted curve at half-maximal effect; % is scaled to controls: 0 for no effect and ±100 for the full control effect
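Eya2 protein (added as 0.2 uM solution) was preincubated with compound for 10 min at ambient temperature in 50 mM HEPES pH 7.5, 50 mM NaCl, 5 uM MgCl2, 0.05% BSA, 1 mM DTT. OMFP (added at 50 uM) then reacted 10 min; fluorescence read at 485/525 nm.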
L3MBTL1 inh-1: L3MBTL1 (human) inhibition; 0.66% of 230,000 active; AID 485360; Potency, µM (titrated, usually from 57.1 µM), for inactives: at the highest dose activity, negative = inhibition, actives largely listed as inhibitors; AlphaScreen L3MBTL1–H3K9me1 peptide binding; Q9Y468; also: potency is read from the fitted curve at half-maximal effect; % is scaled to controls: 0 for no effect and ±100 for the full control effect; nearly all actives have a fitted effect of over 60% in size
Target sequence (Q9Y468 whole entry, looked up): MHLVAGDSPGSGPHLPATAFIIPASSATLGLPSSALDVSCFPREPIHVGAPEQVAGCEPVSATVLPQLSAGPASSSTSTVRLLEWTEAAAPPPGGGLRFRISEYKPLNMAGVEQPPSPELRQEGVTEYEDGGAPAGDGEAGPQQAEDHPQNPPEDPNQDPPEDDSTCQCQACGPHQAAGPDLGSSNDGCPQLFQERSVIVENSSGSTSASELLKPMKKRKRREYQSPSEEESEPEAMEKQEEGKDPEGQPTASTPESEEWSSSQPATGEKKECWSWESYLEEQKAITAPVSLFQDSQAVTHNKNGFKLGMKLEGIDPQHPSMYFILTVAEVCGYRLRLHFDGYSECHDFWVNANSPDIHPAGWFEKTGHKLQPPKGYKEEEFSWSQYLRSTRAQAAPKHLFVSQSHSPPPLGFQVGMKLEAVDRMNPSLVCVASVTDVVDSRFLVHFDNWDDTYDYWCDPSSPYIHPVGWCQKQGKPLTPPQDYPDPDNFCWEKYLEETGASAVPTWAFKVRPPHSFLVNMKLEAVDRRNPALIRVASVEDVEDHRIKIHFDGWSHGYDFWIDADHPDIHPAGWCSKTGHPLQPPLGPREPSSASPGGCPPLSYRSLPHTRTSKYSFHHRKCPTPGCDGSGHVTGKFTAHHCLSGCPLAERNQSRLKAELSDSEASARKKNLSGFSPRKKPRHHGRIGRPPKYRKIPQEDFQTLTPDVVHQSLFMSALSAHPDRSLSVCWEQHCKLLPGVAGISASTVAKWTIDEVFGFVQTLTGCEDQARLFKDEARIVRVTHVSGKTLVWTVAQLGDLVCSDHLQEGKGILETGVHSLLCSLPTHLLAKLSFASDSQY
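AlphaScreen proximity signal between nickel-chelate acceptor and streptavidin donor beads (final 10 ug/mL) reports binding of 50 nM L3MBTL1 to 75 nM biotin-H3 K9me1 peptide; complex incubated with compounds 30 min at room temperature; cefsulodin titration as control.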
MBNL1-CUG inh: MBNL1-poly(CUG) RNA binding inhibition | TR-FRET MBNL1-His/biotin-(CUG)12 binding, 665/545 ratio | Potency, µM (highest dose often 57.5 µM), without a hit: at the highest dose activity change, negative = inhibition, usual class: inhibitors | 0.036% of 280,000 active; active = well fitted inhibition curve with a large enough effect in the signal ratio, with a control signal flat, not every such curve was filed as active; inconclusive = small, poorly fitted or top-dose-only effect, or effect the other way, or a change in a side signal; inactive = no such curve, though single readings can be large or run the other way; the % refers to the signal ratio; also: potency is read from the fitted curve at half-maximal effect; % is scaled to controls: 0 for no effect and ±100 for the full control effect
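Ratiometric TR-FRET (665 over 545 nm, excitation 340 nm) tracks disruption of MBNL1-His/biotin-(CUG)12 complex after 60 min at room temperature, with compounds at 92 nM to 58 uM final.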
CBFb RUNX1 block: blocks binding between human CBF-beta and RUNX1; Q01196+Q13951; AlphaScreen CBFb-His/RUNX1-biotin binding, biochemical; Potency, µM (titrated, usually from 59.8 µM), without a hit: at the highest dose activity, negative = inhibition, actives largely listed as inhibitors; 230,000 tested, under 10 active; also: % of control where 0% means no effect
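Proteins preincubated together for 20 min at RT before compound addition; 15 min later, nickel and streptavidin beads were added and left 90 min prior to AlphaScreen measurement.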
L3MBTL1 inh-2: blocks human L3MBTL1 methyl-lysine binding; shares compounds with L3MBTL1 inh-1; L3MBTL1 methyl-lysine binding inhibition, biochemical qHTS; Potency, µM, most hits filed as inhibitors; 91% of 500 active; AID 540279; also: potency is read from the fitted curve at half-maximal effect; nearly all actives have a fitted effect of over 70% in size
L3MBTL1 ctr: interferes with AlphaScreen signal in L3MBTL1 counterscreen. AlphaScreen counterscreen, signal inhibition. 500 tested, under 10 active. Potency, µM (series often up to 57.1 µM), inactives show at the top dose activity change, negative = inhibition, actives largely listed as inhibitors. shares compounds with L3MBTL1 inh-1; also: potency is read from the fitted curve at half-maximal effect; 0% is about no effect
* hit, by the source's call; ? = inconclusive; / = not tested or not shown. Compounds with a hit are over-represented: about 0.89% of the library has one in this group of screens. Unless noted, calls follow the shape of the dose curve; as a rule, active = well fitted curve in the direction sought with a large enough effect; inconclusive = small, poorly fitted or top-dose-only effect, or another doubt; inactive = no such curve, though single readings can be large; an effect the other way counts as inactive or inconclusive.

SMILES | CtBP-E1A blk | Six1-Eya2 blk | Eya2 inh | L3MBTL1 inh-1 | MBNL1-CUG inh | CBFb RUNX1 block | L3MBTL1 inh-2 | L3MBTL1 ctr
Cc1ccc(S(=O)(=O)N2CCN(C(=O)/C=C/c3ccco3)CC2)cc1 | 6 | 2 | -8% | 28µM* | -1% | 1% | 27* | 0%
CN(C)c1nc(C=C(C#N)C#N)c(Cl)n1-c1ccc(F)cc1 | -3 | -21 | -7% | / | -2% | -3% | / | /
CC(=O)Nc1ccc(C(=O)/C=C/c2ccco2)cc1 | -8 | ? | 1% | 32µM* | 7% | ? | 9.5* | -10%
O=C(/C=C/c1ccco1)Nc1cc(Cl)ccc1C(=O)O | 1 | 0 | 8% | 28µM* | ? | -3% | 11* | 16%
Cc1ccc(/C=C/C(=O)N2CCc3ccccc32)o1 | 3 | -25 | -3% | 32µM* | / | ? | 6* | -1%
Cc1ccc[n+](CC(=O)Nc2c(Cl)cc(Cl)cc2Cl)c1 | 0 | -5 | 7% | 5% | 7% | 3% | / | /
Cc1ccc(CNC(=O)Cc2ccc(Br)cc2)cc1 | -10 | 19 | 0% | 2% | 4% | / | / | /
CCOC(=O)[C@]12CCCC=C1N(Cc1ccco1)C(=O)[C@H](CC(=O)N1CCCCC1)C2 | 4 | 4 | / | / | / | / | / | /
O=C1C=C(O)CC(c2ccco2)C1 (stereo not drawn) | -13 | -22 | 6% | 14µM* | -7% | -18% | 3* | -20%
O=C(O)/C=C\C(=O)Nc1ccc(Oc2ccccc2)cc1 | -1 | -6 | 3% | 0% | -4% | -6% | / | /
COCCCNC(=O)/C(C#N)=C/c1ccc(OCC(=O)O)c(OC)c1 | 5 | ? | 4% | 3.5µM* | 10% | 14% | 2.1* | ?
COC(=O)\C(C(C)=O)=C(/C=C/C=C/C=C/N(C)C)N(C)C | 1 | ? | -3% | 7.1µM* | 13% | ? | 3* | ?
CCOC(=O)Nc1nc(-c2ccc(Cl)cc2Cl)cs1 | -13 | 2 | -7% | 5% | -5% | -2% | / | /
O=C1CCn2c1c(O)c1ccccc1c2=O | -2 | 23 | / | / | / | / | / | /
CC(=O)c1ccc(S(=O)(=O)Nc2c(C)nn(C)c2C)cc1 | -1 | 7 | 25% | 28µM* | / | / | ? | 2%
Cc1ccc(C)c(NS(=O)(=O)c2ccc3[nH]c(=O)oc3c2)c1 | 7 | 2 | 5% | 32µM* | -3% | 6% | 27* | 13%
COC(=O)c1cc(OC)c(=O)c2c(OC)c(OC)ccc2c1 | / | / | / | / | / | 6% | / | /
CCOC(=O)C(Oc1ccc(=O)n(-c2ccccc2)n1)C(C)=O (stereo not drawn) | 20 | -1 | 5% | -7% | -4% | 0% | / | /
CN(CC(=O)Nc1ccc(F)cc1)C(=O)c1cc(-c2ccco2)nc2ccccc12 | -1 | -17 | -1% | 18µM* | / | / | 12* | 9%
O=C(Oc1ccccc1F)c1ccc2c(=O)n3c(nc2c1)CCC3 | -8 | -18 | -34% | 35µM* | / | / | ? | 9%
COc1ccc(S(=O)(=O)N2CCN(C(=O)c3cc4c(s3)CCC4)CC2)cc1 | -2 | ? | 0% | 3.5µM* | / | / | 3.4* | -5%
O=C(c1ccc(=O)oc1)N1CCCc2ccccc21 | -3 | ? | -3% | 18µM* | 20% | ? | 1.5* | -3%
